Bioassay records from PubChem.
TRPV1 potentiator: enhances activation of the human vanilloid receptor TRPV1 | Q8NER1 | TRPV1-expressing cells, Fluo-8 calcium influx, capsaicin EC20 potentiation | potentiation, % at 8.33 µM | hit rate 0.02% among 320,000; in the data active = potentiation above about 80%; inconclusive = between about 30% and that limit; note: 0% is about no effect
Target sequence (Q8NER1 whole entry, looked up): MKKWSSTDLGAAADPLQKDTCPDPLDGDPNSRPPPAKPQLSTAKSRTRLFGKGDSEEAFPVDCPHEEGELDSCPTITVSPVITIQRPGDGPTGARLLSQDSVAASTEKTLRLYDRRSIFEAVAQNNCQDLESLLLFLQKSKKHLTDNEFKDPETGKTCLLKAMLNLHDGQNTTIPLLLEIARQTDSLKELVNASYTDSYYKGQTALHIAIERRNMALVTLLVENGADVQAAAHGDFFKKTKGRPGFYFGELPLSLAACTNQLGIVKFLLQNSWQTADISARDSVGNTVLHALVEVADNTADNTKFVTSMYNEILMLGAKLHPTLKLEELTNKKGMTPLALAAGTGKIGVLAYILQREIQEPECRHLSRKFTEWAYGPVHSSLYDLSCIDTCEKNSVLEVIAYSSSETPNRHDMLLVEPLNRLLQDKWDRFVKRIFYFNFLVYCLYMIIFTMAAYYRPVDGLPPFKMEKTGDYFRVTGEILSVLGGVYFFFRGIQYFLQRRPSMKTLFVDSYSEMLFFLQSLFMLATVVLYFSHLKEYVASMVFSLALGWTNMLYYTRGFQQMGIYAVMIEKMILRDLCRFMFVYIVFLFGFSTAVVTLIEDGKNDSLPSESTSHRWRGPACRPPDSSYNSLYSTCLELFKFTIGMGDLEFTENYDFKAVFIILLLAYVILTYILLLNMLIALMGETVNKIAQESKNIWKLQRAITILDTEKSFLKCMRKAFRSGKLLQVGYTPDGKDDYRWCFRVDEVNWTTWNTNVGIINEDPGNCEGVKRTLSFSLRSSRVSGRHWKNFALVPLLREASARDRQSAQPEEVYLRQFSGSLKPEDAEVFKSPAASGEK
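Cells expressing TRPV1 were dye-loaded with Fluo-8 and read kinetically: 10 s baseline, 3 min after compound (agonist portion), then 2 min after EC20 capsaicin (allosteric enhancer portion). Calcium-bound dye fluorescence at 480/520 nm.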
KCNH2 3.1 inh: KCNH2 3.1 (human) potassium channel inhibition | U2OS KCNH2 3.1, thallium flux FluxOr; active compounds read low | activity change, % (tested at about 1.8 µM) | hit rate 0.95% among 340,000 | AID 720553;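 active = maximum activity change below -70%; inconclusive = maximum activity change from -70% to -50%; inactive = maximum activity change above -50%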;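 note: thallium influx rate constant from kinetic fluorescence after stimulation buffer; % is set by controls: 0 for no effect and ±100 for the full control effect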
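Normalized rate constant (relative to positive and negative DMSO controls) derived from a 2 min kinetic fluorescence read after stimulation; U2OS cells expressing the 3.1 isoform via virus at 1.77 x 10^8 /mL.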
p53 reactivation: mutant p53 re-activation in reporter cells | hit rate 0.063% among 320,000 | Potency, µM (doses to about 92.2 µM), inactives show at the top dose activity change, positive = activation, most hits filed as activators | H1299 p53-A138V BP100-luciferase reporter, luminescence, 24 h; active = well fitted activation curve with a large enough effect; inconclusive = small, poorly fitted or top-dose-only effect; inactive = no such curve, though single readings can be large or run the other way; note: potency is the fitted concentration of half-maximal effect; % of control where 0% means no effect; nearly all actives have a fitted effect of over 45% in size
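p53-null H1299 cells stably carrying temperature-sensitive p53-A138V and a BP100-luciferase reporter were pinned with compounds (4-point, 1:5 series) and held 24 hrs at 37 deg C. Luminescence was read 10 min after detection reagent.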
hERG WT inh: inhibitors of human wildtype KCNH2 potassium channel | Q12809 | U2OS, BacMam KCNH2, thallium flux FluxOr; active compounds read low | activity change, % at 1.84 µM | hit rate 0.37% among 340,000 | AID 720551;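 active = maximum activity change below -70%; inconclusive = maximum activity change between -70% and -50%; inactive = maximum activity change above -50%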; note: % is set by controls: 0 for no effect and ±100 for the full control effect
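U2OS cells were transduced with wild-type KCNH2 virus (2.03 x 10^8 / mL) for 4 h at room temperature, then cultured overnight at 37 C. Thallium flux was read with FluxOr dye. Rate constants were normalized to DMSO controls.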
TRPV1 agonist: activates the human vanilloid receptor TRPV1. AID 540275. TRPV1-expressing cells, Fluo-8 calcium influx, agonist mode. activation, % at 8.33 µM. Q8NER1. hit rate 0.19% among 320,000; in the data active = activation above about 80%; inconclusive = between about 30% and that limit; note: 0% is about no effect
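Fluo-8 calcium influx in TRPV1-expressing cells, kinetic read (ex 480/em 520 nm). Compound added and read 3 min for agonist activity, followed by capsaicin at EC20 final and 2 min further read for enhancement.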
ClpP mod: qHTS Assay for Activators of ClpP; hit rate 1.9% among 340,000; purified B. subtilis ClpP, FRET peptide cleavage, 20 min; Potency, µM (titrated, usually from 57.5 µM), inactives show at the highest dose activity change, negative = active; active = well fitted falling curve with a large enough effect; inconclusive = small, poorly fitted or top-dose-only effect; inactive = no such curve, though single readings can be large or run the other way; note: potency is the fitted concentration of half-maximal effect; the source files actives as falling curves though it sought activators and does not explain the sign; nearly all actives have a fitted effect of over 65% in size
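Purified B. subtilis ClpP, 10 microg/mL final in Tris/HCl pH8 with KCl, BSA, glycerol and Tween-20, cleaved an Abz/nitrotyrosine-quenched decapeptide. Fluorescence (ex 320, em 430) was read at 0 and 20 min at room temperature. Delta was normalized to 5.8 microM ADEP and DMSO/no-enzyme controls.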
The depositor's hits bear a star; ? = inconclusive; / = no result given. This is a sample that favours compounds with a hit; in the whole collection about 2.6% have one here.

SMILES | TRPV1 potentiator | KCNH2 3.1 inh | p53 reactivation | hERG WT inh | TRPV1 agonist | ClpP mod
Clc1cccc(/C=N\Nc2nccs2)c1 | ? | -7 | ? | -12 | 0 | 1%
O=P(NC(c1ccccc1)c1ccccc1)(Oc1ccccc1)Oc1ccccc1 | -5 | -88* | -6% | 23 | 19 | -3%
CCN1/C(=C/C=C/C2=[N+](CC)c3ccccc3C2(C)C)C(C)(C)c2ccccc21 | / | -77* | / | -131* | / | -2%
Fc1ccc(Cn2nnnc2CN2CCC(n3nnc4cc(C(F)(F)F)ccc43)CC2)cc1 | -11 | -98* | 0% | -22 | -1 | 0%
C=CCn1c(O)c(C(C)=NCCCN(C)C)c(=O)[nH]c1=O | 1 | 9 | 0% | -4 | -1 | 14µM*
CN(C)CCSCc1nnc2n1-c1ccc(Cl)cc1C(c1ccccc1Cl)=NC2 | / | -76* | / | -32 | / | /
O=C(NCC1=C(c2ccc3ccccc3c2)C[C@@H]2CC[C@H]1N2Cc1ccco1)c1cccnc1 | / | -21 | / | 1 | / | -1%
O=C(Nc1ccccc1F)Oc1cccc(OC(=O)Nc2ccccc2F)c1 | -29 | -4 | ? | 14 | ? | 1%
CC1CCc2c(sc3nc(CSc4n[nH]c(N)n4)[nH]c(=O)c23)C1 (centres undefined) | -9 | -8 | 16% | -3 | 14 | 55%
C[C@]12CC[C@H](O)C[C@H]1CCC1C2CC[C@]2(C)[C@@H](c3ccc(=O)oc3)C[C@H]3O[C@]132 (some centres undefined) | / | / | / | / | / | 0%
Cc1ccccc1NC(=O)NCCN1CC1 | ? | 0 | 14% | -1 | -4 | -1%
O=C(COc1cc(Cl)ccc1Cl)Nc1ccc(Cl)cc1C(=O)c1ccccc1 | / | / | / | / | / | -1%
CC(O)C1C=CC=CC(=O)OC2CC3OC4C5OC5(C)C(O)CC4(COC(=O)C(O)C(C)CCO1)C2(C)C31CO1 (centres undefined) | / | 13 | / | -9 | / | 32µM*
CCOC(=O)c1cccc(C2=C(CNC(=O)c3ocnc3C)[C@H]3CC[C@@H](C2)N3Cc2ccccc2)c1 | / | -38 | / | 5 | / | -3%
CCn1cc(C(=O)NCc2ccccc2)c2ccccc21 | ? | 7 | -4% | -1 | 3 | -2%
ClCCN(CCCl)/C(=C\c1ccccc1)c1ccnc2ccccc12 | / | / | / | / | / | 0%
COc1ccc(NC(=O)CCCn2c(=O)oc3ccccc32)cc1Cl | 7 | 8 | ? | -5 | 2 | 0%
CNC(=O)COC(=O)c1ccc(-c2nc3ccccc3s2)s1 | 0 | 21 | 6% | -1 | 9 | 6.3µM*
Cc1cccc(OCC(=O)N2CCN(Cc3cccnc3)CC2)c1 | -7 | -1 | -2% | 3 | 2 | 28µM*
CC(C)OCCCNC(=O)c1c(N)n(Cc2cccs2)c2nc3ccccc3nc12 | -11 | 12 | -22% | 4 | -1 | 10µM*
CS(=O)(=O)c1ccc(C2=C(CNC(=O)c3ccc([N+](=O)[O-])cc3)[C@H]3CC[C@@H](C2)N3Cc2ccccc2)cc1 | / | -101* | / | -86* | / | -1%
Cc1ccc(Cl)cc1N1CCN(CCN)CC1 | -3 | -7 | -11% | 25 | 2 | 1%
Cc1nc2cc(C(F)(F)F)ccc2n1C1CCN(Cc2nnnn2Cc2ccc3c(c2)OCO3)CC1 | -9 | -77* | -9% | -16 | 6 | -3%
CCCC(C)C(=O)NC1CCSC1=O (centres undefined) | -18 | -83* | 1% | -3 | -2 | -1%
CN1CCN(c2ccc(N)cc2Cl)CC1 | 85* | 0 | 5% | -2 | -14 | /
SMILES | TRPV1 potentiator | KCNH2 3.1 inh | p53 reactivation | hERG WT inh | TRPV1 agonist | ClpP mod
O=P(O)(O)c1ccccc1OCCOCCOCCOCCOc1ccccc1P(=O)(O)O | 8 | 18 | ? | -3 | -2 | -3%
O=P(Nc1ccccc1)(Oc1ccccc1)Oc1ccccc1 | -4 | 7 | -1% | 28 | 20 | 2%
O=[N+]([O-])c1cc(C(F)(F)F)c(Cl)c([N+](=O)[O-])c1Nc1ncc(C(F)(F)F)cc1Cl | / | / | / | / | / | -1%
O=C(c1ccc(N2CCN(CCO)CC2)nc1)N1CCOCC1 | -1 | -1 | ? | -4 | 3 | -2%
Nc1c(C(=O)NCc2ccco2)c2nc3ccccc3nc2n1CCN1CCCCC1 | -18 | -5 | -4% | 18 | ? | -20%
COc1ccccc1NC(=O)c1oc2ccccc2c1NC(=O)COc1cccc(C)c1 | / | / | / | / | / | 18%
CSc1ccc(C(=O)C2CCCN(Cc3cc4ccccc4[nH]3)C2)cc1 (centres undefined) | 1 | -104* | 1% | -18 | 17 | /
CCOC(=O)c1cccc(C2=C(CNC(=O)c3nccs3)[C@H]3CC[C@@H](C2)N3Cc2ccccc2)c1 | / | -84* | / | 18 | / | -2%
COC(=O)c1ccc2ccn(CC(=O)NC(C)C)c2c1 | 13 | 4 | 11% | -3 | -1 | ?
Cc1cccc(CN2CCc3nc(N4CCN(c5ccccn5)CC4)ncc3C2)c1 | / | / | / | / | / | 55%
COc1cccc(-c2sc3ccccc3c2-c2ccc(OCCN3CCOCC3)cc2)c1 | / | / | -6% | / | / | 32µM*
C[C@@H]1CNC(=O)c2c(C(=O)Nc3cccc(Cl)c3)ncn21 | / | 0 | / | 4 | / | 3%
FC(F)(F)c1ccc2c(c1)ncn2C1CCN(Cc2nnnn2C2CCCCC2)CC1 | 27 | ? | 4% | 7 | -3 | 2%
CS(=O)(=O)c1ccc(C2=C(CNC(=O)c3ccc([N+](=O)[O-])cc3)[C@H]3CC[C@@H](C2)N3CCOc2ccccc2)cc1 | / | -110* | / | -92* | / | -2%
COc1cc(OC)cc(-c2sc3ccc(OC)cc3c2-c2ccc(OCCN3CCOCC3)cc2)c1 | / | -15 | -5% | 1 | / | 8.9µM*
CC1OC(O[C@H]2C[C@@H](O)[C@]3(CO)[C@H]4[C@H](O)C[C@]5(C)[C@@H](C6=CC(=O)OC6)CC[C@]5(O)[C@@H]4CC[C@]3(O)C2)C(O)C(O)C1O (some centres undefined) | / | / | / | / | / | 1%
COCCNC(=O)c1c(N)n(CCC(C)C)c2nc3ccccc3nc12 | 0 | 1 | -2% | -1 | 2 | 16µM*
COC(=O)c1[nH]c2ccc(C)cc2c1NC(=O)Oc1ccccc1 | -10 | 13 | 10% | 7 | -3 | 35µM*
O=C(N/N=C/c1c(O)n(C2CC2)c(=S)[nH]c1=O)c1ccccc1O | -2 | 4 | 6.3µM* | 5 | 2 | -3%
COc1ccc2sc(-c3ccccc3OC)c(-c3ccc(OCCN4CCOCC4)cc3)c2c1 | / | -25 | 2% | 1 | / | 28µM*
CN(N=O)c1cc(O)ccc1O | -7 | / | / | / | -1 | /
COc1ccc(C(=O)C2CN(C)CC2c2ccc(Cl)cc2)cc1 (centres undefined) | 2 | -13 | -7% | 61 | 5 | 1%
C=CCn1c(O)c(C(C)=NCCCn2ccnc2)c(=O)[nH]c1=O | 8 | 14 | 2% | 7 | 1 | /
